Here are results for 40 molecules from PubChem BioAssay AID2561 (National Center for Advancing Translational Sciences (NCATS), 2010).

Records with an inconclusive call do not appear. Where a call stands in place of a potency, no number is given. Activity calls are given as the source filed them. The call rests on the fitted dose curve; in most records, active means well fitted inhibition curve with a large enough effect; inconclusive means small, poorly fitted or top-dose-only effect, or effect the other way; inactive means flat fitted curve, though single readings scatter.
Potency means the concentration at half of the fitted maximal effect.

The target in this experiment is Pyruvate kinase (Leishmania mexicana) (UniProt Q27686). The experiment can be described thus: Confirmation Assay for Inhibitors of Leishmania Mexicana Pyruvate Kinase (LmPK): for Probe SAR. The note with it: purified LmPK, ATP generation, Kinase-Glo luminescence; series mostly up to 57.5 µM. From the text: NIH Chemical Genomics Center [NCGC] Malcolm Walkinshaw, Hugh Morgan, Linda Gilmore University of Edinburgh, UK MLPCN Grant: 1 R03 MH085697-01 NCGC Assay Overview: Pyruvate kinase (L. Mexicana) (LmPK) enzyme was supplied as a highly purified (>95% pure) sulphate-free preparation from University of Edinburgh, UK and assayed for its ability to generate ATP from ADP using phosphoenolpyruvate (PEP) as a substrate. ATP generation was detected in a coupled reaction by luciferase-mediated luminescence, an ATP-dependent process. Pyruvate kinase substrates, PEP and ADP, were present in the assay at Km and approximately 10-fold below Km respectively. The enzyme was assayed at an intermediate level of activity to screen for both inhibitors and activators.
Sequence of Pyruvate kinase (Leishmania mexicana) (Q27686 whole entry, looked up): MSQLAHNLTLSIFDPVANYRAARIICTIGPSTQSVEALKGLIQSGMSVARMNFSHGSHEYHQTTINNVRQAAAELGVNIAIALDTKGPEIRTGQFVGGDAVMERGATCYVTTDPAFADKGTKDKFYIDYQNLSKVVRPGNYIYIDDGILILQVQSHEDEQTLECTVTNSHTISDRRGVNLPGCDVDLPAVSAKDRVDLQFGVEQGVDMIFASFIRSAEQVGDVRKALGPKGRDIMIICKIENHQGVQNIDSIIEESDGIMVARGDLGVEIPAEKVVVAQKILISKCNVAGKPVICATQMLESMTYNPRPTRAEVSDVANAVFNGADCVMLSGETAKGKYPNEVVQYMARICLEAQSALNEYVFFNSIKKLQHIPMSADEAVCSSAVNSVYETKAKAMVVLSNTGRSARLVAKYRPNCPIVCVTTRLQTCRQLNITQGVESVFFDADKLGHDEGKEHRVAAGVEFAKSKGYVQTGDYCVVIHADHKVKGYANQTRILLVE
NCGC Assay Protocol Summary: Three uL of enzyme mix (kept on ice) in assay buffer (50 mM Imidazole pH7.2, 50 mM KCl, 7 mM MgCl2, 0.01% Tween 20, 0.05% BSA) containing PEP (0.5 mM final concentration) and LmPK (0.1 nM final concentration) was dispensed into white solid bottom 1,536 well microtiter plates. 23 nL of compound were delivered by a pin tool and 1 uL of ADP mix in assay buffer (r.t; 0.1 mM final ADP concentration) was added. Plates were incubated at room temperature for 1 hour. Two uL of detection mix (Kinase-Glo, Promega; at 4 degree Celsius protected from light) was added and luminescence read by a ViewLux (Perkin Elmer) at 1 second exposure/plate. Data were normalized to the uninhibited and AC100 inhibition (no enzyme). To monitor activation, the first column contained a five-fold concentration of LmPK (0.5 nM).
(In general: Kinase-Glo measures the ATP left after a reaction by luminescence.)
Turning to `COC(=O)c1ccccc1S(=O)(=O)Nc1cc(=O)c2ccccc2[nH]1`, the Potency entry is “inactive”. To `Cc1ccc(NS(=O)(=O)c2ccc3c(c2)CC(=O)N3C)cc1C` belongs “inactive”; to `O=S1(=O)N=C(Oc2ccccc2Br)c2ccccc21`, 5.8 µM (active); to `COc1ccc(O)cc1`, “inactive”. Consider `O=C1NS(=O)(=O)c2cscc21`, for which the Potency entry is “inactive”. Regarding `Cc1ccc2nc(-c3ccc(C)o3)c(Nc3ccc(Cl)cc3)n2c1`, the Potency entry was “inactive”. Then `Cc1ccc(NS(=O)(=O)c2cccc(C(=O)O)c2)cc1C`, with “inactive”; and `O=S1(=O)N=C(Oc2cccc(C(F)(F)F)c2)c2ccccc21`, with 4.61 µM (active). To `COc1ccccc1NS(=O)(=O)c1ccc2c(c1)CCC(=O)N2` belongs “inactive”. With `Cc1ccc(C)c(NC2=NS(=O)(=O)c3ccccc32)c1`, the Potency entry was “inactive”. To `Cc1ccc(NS(=O)(=O)c2ccc3c(c2)NC(=O)CO3)cc1C` belongs “inactive”; to `Cc1ccc(Nc2c(-c3ccc(C)s3)nc3cccc(C)n23)cc1`, “inactive”. In the case of `CCNc1cccc(S(=O)(=O)N2CCN(S(=O)(=O)c3ccc4c(c3)OCCO4)CC2)c1`, the Potency entry was “inactive”.

For `O=S1(=O)N=C(Oc2ccc(Br)cc2)c2ccccc21`, the Potency is 2.91 µM (active). In the case of `O=S1(=O)N=C(N2CCOCC2)c2ccccc21`, the Potency entry is “inactive”. Consider `Nc1ccc2c(c1)S(=O)(=O)NC2=O`, for which the Potency result is “inactive”. Regarding `O=C1c2ccccc2C(=O)N1c1ccc(Cl)cc1`, the Potency entry was “inactive”. Then `CC(=O)Nc1ccccc1OC1=N[S+](=O)([O-])c2ccccc21`, with “inactive”; and `O=C1CCc2cc(S(=O)(=O)Nc3cccc(C(F)(F)F)c3)ccc2N1`, with “inactive”; and `O=S1(=O)N=C(Oc2ccc(C(F)(F)F)cc2)c2ccccc21`, with 3.66 µM (active). Turning to `N#Cc1cccc(OC2=NS(=O)(=O)c3ccccc32)c1`, the Potency was 4.61 µM (active). In the case of `CN=c1nc(-c2ccccc2)n(-c2ccccc2)s1`, the Potency result was “inactive”.

For `Cc1ccc(NS(=O)(=O)c2cc3c(cc2C)NC(=O)CO3)cc1C`, the Potency result was “inactive”. Then `O=C1NS(=O)(=O)c2cc3c(cc21)C(=O)NS3(=O)=O`, with “inactive”.

Regarding `COc1cccc(Cn2ncc3c4sc(S(C)=O)cc4n(C)c3c2=O)c1` (stereo not given), the Potency entry is “inactive”. Then `Cc1ccc(NS(=O)(=O)c2ccc(N3CCCC3=O)cc2)cc1C`, with “inactive”. Then `COc1cccc2ccc(C3C(=O)c4ccccc4C3=O)nc12`, with “inactive”; and `Cc1scc2c1C(=O)NS2(=O)=O`, with “inactive”; and `Cc1cc(C)c2nc(C3C(=O)c4ccccc4C3=O)ccc2c1`, with “inactive”.

Take `O=C1CCc2cc(S(=O)(=O)Nc3cccc(F)c3)ccc2N1`: the Potency result is “inactive”. With `CC(=O)Nc1cccc(S(=O)(=O)Nc2ccc(C)c(C)c2)c1`, the Potency entry was “inactive”. To `O=C1c2ccccc2C(=O)N1c1ccc(O)cc1` belongs “inactive”; to `O=S1(=O)N=C(Oc2ccccc2F)c2ccccc21`, 3.26 µM (active); to `Cc1ccc2nc(-c3ccc(C)o3)c(Nc3ccccc3)n2c1`, “inactive”. To `O=C(O)c1ccccc1OC1=NS(=O)(=O)c2ccccc21` belongs 1.63 µM (active); to `N#Cc1ccccc1OC1=NS(=O)(=O)c2ccccc21`, 5.8 µM (active). Regarding `O=S1(=O)N=C(Oc2ccccc2-c2ccccc2)c2ccccc21`, the Potency was 3.66 µM (active). Then `Cc1ccc(NS(=O)(=O)c2ccc3c(c2)N(C)CCO3)cc1C`, with “inactive”; and `Cc1ccc(NS(=O)(=O)c2cc3c(cc2N(C)C)NC(=O)CC3)cc1C`, with “inactive”; and `Cc1ccc(NS(=O)(=O)c2ccc3c(c2)n(C)c(=O)n3C)cc1C`, with “inactive”.
